# Data as given in the supplement of paper PMC12297408.
# Values without a mark were called inactive.
# Test system: Plasmodium falciparum NF54/iGP1_RE9H ulg8 stage V gametocytes
# Experiment: gametocyte viability (luciferase signal relative to DMSO control) (% of DMSO control); higher = less gametocytocidal activity, active = 50 or less
# Conditions: concentration: 1 µM; exposure time: 72 h
# Method: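 Synchronous P. falciparum NF54/iGP1_RE9H ulg8 mature stage V gametocytes (day 12) were exposed to Cayman Epigenetics Screening Library compounds at 10 µM or 1 µM for 72 h at 37 °C. Viability was read as RE9H luciferase bioluminescence, normalised to DMSO plate controls (100%); 50 µM methylene blue was the positive control.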
row,Compound,gametocyte viability
1,CCCNNC(=O)c1ccc(CNC(=O)/C=C/c2ccccc2)cc1 [HDAC3 Inhibitor],83.6
2,O=C(O)c1ccc(CN2CCC(CN[C@@H]3C[C@H]3c3ccccc3)CC2)cc1,86.7
3,CCCC(=O)[O-].[Na+] [Sodium Butyrate],83.8
4,O=C(NC[C@H](O)CN1CCc2ccccc2C1)c1ccnc(NC2CCC2)c1,80.7
5,Nc1cc(F)ccc1NC(=O)c1ccc(CNC(=O)/C=C/c2cccnc2)cc1 [Chidamide],92.7
6,COc1cc2c(NC3CCN(C4CCCCC4)CC3)nc(N3CCCN(C(C)C)CC3)nc2cc1OCCCN1CCCCC1,75.5
7,O=Nc1ccc(O)c2ncccc12 [5-Nitroso-8-quinolinol],88.4
8,COc1cc2c(cc1OCCCN1CCCC1)N=C(N)C21CCC1,89.9
9,Cc1ccc(NC2=CC(=O)c3sc(C)nc3C2=O)cc1 [Ryuvidine],59.2
10,Nc1cc(F)ccc1NC(=O)/C=C/c1cnn(C/C=C/c2ccccc2)c1,98
11,COc1cc2c(NC3CCN(C(C)C)CC3)nc(C3CCCCC3)nc2cc1OCCCN1CCCC1,77.7
12,Cc1noc(C)c1-c1ccc(-c2nc3cnccn3c2NC(C)(C)C)cc1,84.1
13,CC(C)C(=O)SCCCCCCC(=O)Nc1nc(-c2ccccc2)cs1,82.8
14,Nc1ccccc1NC(=O)c1ccc(CNC(=O)OCc2cccnc2)cc1,83.8
15,O=C1/C(=C/c2ccc(O)c(Br)c2)CCC/C1=C\c1ccc(O)c(Br)c1 [HAT Inhibitor II],89.2
16,CC(C)N(CCCNC(=O)Nc1ccc(C(C)(C)C)cc1)C[C@H]1O[C@@H](n2cc(Br)c3c(N)ncnc32)[C@H](O)[C@@H]1O,88
17,C/C(=N\NC(=O)c1cccc(S(=O)(=O)N2CCOCC2)c1)c1cc(Cl)ccc1O,89.1
18,Nc1nccc2c1ncn2C1C=C(CO)C(O)C1O (stereo not given) [3-Deazaneplanocin A],88.8
19,CC[C@@H]1C(=O)N(C)c2cnc(Nc3ccc(C(=O)NC4CCN(C)CC4)cc3OC)nc2N1C1CCCC1,78.1
20,CS(=O)(=O)c1ccc(-c2cnc(NCc3ccco3)n3cnnc23)cc1,88.5

# Same assay, conditions: concentration: 10 µM; exposure time: 72 h
row,Compound,gametocyte viability
1,CCCNNC(=O)c1ccc(CNC(=O)/C=C/c2ccccc2)cc1 [HDAC3 Inhibitor],93.8
2,O=C(O)c1ccc(CN2CCC(CN[C@@H]3C[C@H]3c3ccccc3)CC2)cc1,88.4
3,CCCC(=O)[O-].[Na+] [Sodium Butyrate],84.7
4,O=C(NC[C@H](O)CN1CCc2ccccc2C1)c1ccnc(NC2CCC2)c1,79.5
5,Nc1cc(F)ccc1NC(=O)c1ccc(CNC(=O)/C=C/c2cccnc2)cc1 [Chidamide],93.4
6,COc1cc2c(NC3CCN(C4CCCCC4)CC3)nc(N3CCCN(C(C)C)CC3)nc2cc1OCCCN1CCCCC1,13.4 (active)
7,O=Nc1ccc(O)c2ncccc12 [5-Nitroso-8-quinolinol],11.5 (active)
8,COc1cc2c(cc1OCCCN1CCCC1)N=C(N)C21CCC1,93.7
9,Cc1ccc(NC2=CC(=O)c3sc(C)nc3C2=O)cc1 [Ryuvidine],19.2 (active)
10,Nc1cc(F)ccc1NC(=O)/C=C/c1cnn(C/C=C/c2ccccc2)c1,91.8
11,COc1cc2c(NC3CCN(C(C)C)CC3)nc(C3CCCCC3)nc2cc1OCCCN1CCCC1,15.4 (active)
12,Cc1noc(C)c1-c1ccc(-c2nc3cnccn3c2NC(C)(C)C)cc1,64.8
13,CC(C)C(=O)SCCCCCCC(=O)Nc1nc(-c2ccccc2)cs1,79.7
14,Nc1ccccc1NC(=O)c1ccc(CNC(=O)OCc2cccnc2)cc1,88
15,O=C1/C(=C/c2ccc(O)c(Br)c2)CCC/C1=C\c1ccc(O)c(Br)c1 [HAT Inhibitor II],83.2
16,CC(C)N(CCCNC(=O)Nc1ccc(C(C)(C)C)cc1)C[C@H]1O[C@@H](n2cc(Br)c3c(N)ncnc32)[C@H](O)[C@@H]1O,49.3 (active)
17,C/C(=N\NC(=O)c1cccc(S(=O)(=O)N2CCOCC2)c1)c1cc(Cl)ccc1O,85.8
18,Nc1nccc2c1ncn2C1C=C(CO)C(O)C1O (stereo not given) [3-Deazaneplanocin A],88.1
19,CC[C@@H]1C(=O)N(C)c2cnc(Nc3ccc(C(=O)NC4CCN(C)CC4)cc3OC)nc2N1C1CCCC1,16.6 (active)
20,CS(=O)(=O)c1ccc(-c2cnc(NCc3ccco3)n3cnnc23)cc1,91.4
